Assay outcomes (PubChem BioAssay)
ABCB6 inh MLPCN – ABCB6 transporter inhibitors, primary screen, K562-ABCB6 cells, flow cytometry, MLPCN library; K562-ABCB6 porphyrin accumulation, 1 h; hits give low values; fluorescence ratio to DMSO, % at 10 µM; 360,000 compounds, 0.19% hits; AID 602162, 2011;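 active = fluorescence ratio to DMSO below 75%, the collection mean minus 3 SD; inconclusive = too few cells collected in the well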;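 note: signal is porphyrin accumulated inside mitochondria; 100% equals median channel fluorescence of DMSO control wells; lower ratio means ABCB6 inhibition with less porphyrin fluorescence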
TLR4-MyD88 BLA – inhibitors of TLR4-MyD88 association in cells, primary screen, cell-based, HeLa CL3-4, BLA complementation, FRET ratio; HeLa CL3-4 TLR4/MyD88 BLA complementation; 200,000 compounds, 0.18% hits; inhibition, % at 8.4 µM; Toll-like receptor 4 (Homo sapiens) + Myeloid differentiation primary response protein …; in the data active = inhibition above about 25%;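 note: 0% = vehicle and 100% = reference inhibitor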
NOD2 RIPK2 PPI – NOD2-RIPK2 binding disruptors in cells, primary screen, fluorescence, CHO cells, BLA complementation. 360,000 compounds, 0.38% hits. inhibition, % at 4.98 µM. Receptor-interacting serine/threonine-protein kinase 2 (Homo sapiens), O43353. CCF4 ratio; in the data active = inhibition above about 21%;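 note: 0% = vehicle only and 100% = reference blocker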
Myeloid diff 2 – induction of myeloid progenitor differentiation, primary screen, cell-based, flow cytometry, MLPCN library; calls only at 10 µM; AID 624256, 2012; 360,000 compounds, 1% hits; ER-HoxA9 myeloid progenitors, lysozyme-GFP differentiation;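 active = normalized GFP-positive differentiation at or above the plate's own cutoff, the solvent-only control mean plus 3 SD; inconclusive = no clear call, values can overlap the other calls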;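 note: cells exposed to compound for four days before flow analysis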
TLR9-MyD88 block – inhibitors of TLR9-MyD88 association in cells, primary screen, cell-based, CHO, BLA complementation, fluorescence. Toll-like receptor 9 (Homo sapiens) + Myeloid differentiation primary response protein …. CCF4 FRET ratio. inhibition, % at 4.98 µM. 340,000 compounds, 0.21% hits. AID 504734, 2011;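 active = inhibition above the mean over all tested compounds plus 3 SD, cut at about 21% in these data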;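 note: 0% = DMSO only wells and 100% = clavulanate BLA inhibitor control wells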
The depositor's hits bear a star; i = inactive; u = inconclusive; x = no result given; + = active, no number. The list is not random: actives were taken first. Their share in the collection is about 1.7%.

SMILES | ABCB6 inh MLPCN | TLR4-MyD88 BLA | NOD2 RIPK2 PPI | Myeloid diff 2 | TLR9-MyD88 block
O=C(CCCNC(=O)c1ccc(Cl)cc1)OCc1cccc(Br)c1 | 95 | x | -3 | i | 12
COc1ccc(NC(=O)CSc2nnc(-c3ccco3)c(-c3ccco3)n2)cc1OC | 97 | x | 6 | i | -13
CC(C)=CCn1c2ccc(NC(=O)NCc3ccc(F)cc3)cc2c(=O)n1C | 98 | x | -1 | u | x
CCCCOc1ccc(C(=O)NCC(=O)NC(C)CCc2ccccc2)cc1 (centres undefined) | 103 | x | 6 | + | 1
O=C(CN1CCN(c2ccccn2)CC1)Nc1ccccc1Br | 102 | x | 2 | i | 0
CCCN1C(=O)/C(=C/c2c(N3CCNC(=O)C3CC(=O)OCC)nc3c(C)cccn3c2=O)SC1=S (centres undefined) | 311 | x | -5 | + | 3
COc1ccc(/C=C/C(=O)NCCCN2CCCC2)cc1 | 96 | x | -7 | i | -7
Cc1sc2nc(CSc3nc4ccccc4c(=O)n3CCCN3CCOCC3)[nH]c(=O)c2c1C | 235 | -8 | 0 | + | -8
CN=c1sc2ccccc2n1CC(O)COCc1ccco1 (centres undefined) | 95 | -11 | -3 | + | 3
Cc1ccc(S(=O)(=O)c2nc(S(C)(=O)=O)sc2N2CCCCC2C)cc1 (centres undefined) | 95 | x | -8 | + | -9
CCN(CC)C(=O)Cn1c(C)c(/C=C/c2cc[n+](C)cc2)c2ccccc21 | 292 | x | 4 | + | 7
O=C1c2ccccc2-c2onc3ccc(N4CCCC4)c1c23 | 137 | 2 | -10 | + | 1
COC(=O)Cn1cnc2c(cnn2-c2ccc(C)cc2)c1=O | 102 | x | -8 | i | 1
CC(C)COc1ccc(C(=S)N2CCCC2)cc1 | 97 | x | -34 | i | -10
O=C1CC(c2ccccc2)Sc2ccccc2N1 (centres undefined) | 94 | 3 | -11 | i | -3
COc1ccccc1C(=O)N1CCN(c2nc3cc(C)cc(C)c3cc2C#N)CC1 | 104 | x | 4 | i | -3
CCC(=O)N1CCc2cc(S(=O)(=O)CCC(=O)NCc3ccccc3OC)ccc21 | 106 | x | -12 | i | 3
CCNc1nc(NC(C)C)nc(NS(=O)(=O)c2ccc(N)cc2)n1 | 98 | -7 | -17 | + | 8
COc1ccccc1NC(=O)CCC(=O)c1ccc(-c2ccccc2)cc1 | 97 | 3 | -14 | + | -2
O=C(CN1c2cccc3cccc(c23)S1(=O)=O)NCc1ccc(Cl)cc1 | 102 | x | -3 | i | 8
COC(=O)c1c(NC(=O)COC(=O)c2ccc(Cl)nc2)sc(C)c1C | 99 | x | 2 | i | -3
CCN(CC)c1ccc(/C=C2\C(=N)N3N=C(CC(=O)N4CCOCC4)SC3=NC2=O)cc1 | 263 | x | -13 | + | 13
COc1ccc(S(=O)(=O)N2CCCCCC2)cc1NC(=O)CN(C)Cc1ccc2c(c1)OCO2 | 96 | x | -2 | + | 3
Cn1nnc2c(C(N)=O)ncn2c1=O | 126 | x | 1 | + | x
CCc1nc2ccc(C(=O)NCCCN3CCCC3=O)cn2c1N(C=O)CC | 100 | x | -11 | i | x
SMILES | ABCB6 inh MLPCN | TLR4-MyD88 BLA | NOD2 RIPK2 PPI | Myeloid diff 2 | TLR9-MyD88 block
CC[C@]12C(=O)N(C)C[C@H]([C@@H]3C(=O)N(Cc4ccccc4)C(=O)[C@@H]31)N2C(=O)c1ccccc1 | 99 | x | -7 | + | 6
CCc1ncc(CO)n1Cc1cccc2ccccc12 | 99 | x | -5 | i | -5
Cn1c(-c2cccc([N+](=O)[O-])c2)cnc1NCc1cccc([N+](=O)[O-])c1 | 96 | 5 | 1 | i | 4
Cc1cc(/C=C2/SC(=S)N(c3cccc(C(F)(F)F)c3)C2=O)c(C)n1-c1cccnc1 | 356 | 4 | 5 | + | 4
C#CCN(C(=O)C1CCC(=O)N(CCc2cccc(F)c2)C1)C1CCCCC1 (centres undefined) | 95 | x | 10 | i | -12
C[C@]12CCC3C(CC[C@H]4CC(O)CC[C@]34C)C1CC/C2=N/NC(=O)c1ccncc1 (some centres undefined) | 261 | x | 0 | + | 0
CCN(CC)C(=O)C1CCN(S(=O)(=O)c2c(C)noc2/C=C/c2cccc(C)c2)CC1 | 101 | x | -8 | + | -9
COc1ccc(C(=O)c2coc3ccc(O)c(CN4CCCCC4)c23)cc1 | 96 | 1 | -7 | + | -3
NC(=O)C1CCN(c2nc(-c3ccc(F)cc3)cs2)CC1 | 101 | x | 2 | + | -6
Cc1[nH]c2ccccc2c1/C=C/C(=O)c1ccncc1 | 133 | x | 7 | + | -3
O=C(Nc1nnc(-c2ccco2)o1)c1ccc([N+](=O)[O-])s1 | 103 | 4 | -6 | + | 13
Cc1ccc(NC(=O)CNC(=O)c2cccc(C)c2)nc1 | 93 | x | 0 | i | 6
CCC(=O)NNC(=O)CCC(=O)Nc1ccccc1 | x | 11 | x | x | x
CC1(C)Cc2c(c(N3CCOCC3)nc3sc(-c4ccc(C(=O)O)o4)c(N)c23)CO1 | 359 | -2 | 11 | + | 16
Cc1cc(C)cc(NC(=O)c2cnn(-c3ccccc3)c2C2CCNCC2)c1 | 88 | 15 | -2 | i | 11
Cc1ccccc1-n1ncc(C(C)NC(=O)c2ccccc2)c1C (centres undefined) | 96 | -13 | -5 | i | 2
Cc1ccccc1OCC(=O)Nc1c2c(nn1C(C)(C)C)CS(=O)(=O)C2 | 103 | x | -7 | + | -4
Cc1noc(/C=C/c2ccccn2)c1[N+](=O)[O-] | 98 | x | -2 | + | -3
Cc1ccnc(NC(=O)CN2C(=O)NC(C)(c3ccc4ccccc4c3)C2=O)c1 (centres undefined) | 99 | x | 2 | i | -4
CC(C)C[C@H](NC(=O)N1CCn2c1nc1ccccc12)C(=O)N[C@@H](Cc1ccccc1)C(=O)O | 98 | x | -76 | i | -5
Cc1c(Cl)cccc1Nc1nc(NCCO)c2ccccc2n1 | 100 | x | 0 | i | -8
CCOc1ccc(N2C(=O)/C(=C/c3cccs3)N(CC(=O)OC)C2=S)cc1 | 99 | -3 | 8 | i | 8
CCOc1ccc(S(=O)(=O)NCc2ccc(C)cc2)c2cccnc12 | 108 | -18 | 3 | i | -5
